# From the supplement of paper PMC6897291
# Tested on: RIVA
# Assay: growth inhibition by drug alone (1 - RLU/untreated control) (fraction); higher = stronger inhibition
# Settings: 177Lu-lilotomab satetraxetan 0 ug/ml
# Procedure: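 RIVA (RI-1) ABC-DLBCL cells were pretreated or not for 18 h with 0.5 ug/ml 177Lu-lilotomab satetraxetan (600 MBq/mg), washed and seeded (3000 cells/well) on 384-well plates pre-printed with the Selleck Cambridge Cancer Compound library. Viability was read by RealTime-Glo luminescence on days 3-6 after seeding. Effect = 1 - RLU/mean RLU of the 48 untreated no-drug control wells per plate; Bliss score = (M-E)/(1-Fa).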
Structure (SMILES),"growth inhibition by drug alone (10 nM, time (day): 3)","growth inhibition by drug alone (10 nM, time (day): 4)","growth inhibition by drug alone (10 nM, time (day): 5)","growth inhibition by drug alone (10 nM, time (day): 6)","growth inhibition by drug alone (100 nM, time (day): 3)","growth inhibition by drug alone (100 nM, time (day): 4)","growth inhibition by drug alone (100 nM, time (day): 5)","growth inhibition by drug alone (100 nM, time (day): 6)"
Cc1ccccc1-n1c(Cn2cnc3c(N)ncnc32)nc2cccc(C)c2c1=O,-0.0276,-0.0854,-0.0849,-0.118,0.0893,-0.00364,-0.0617,-0.104
Cn1cc(C2=C(c3cn(C4CCN(Cc5ccccn5)CC4)c4ccccc34)C(=O)NC2=O)c2ccccc21,-0.161,-0.222,-0.236,-0.302,-0.273,-0.319,-0.329,-0.414
CCC1(c2ccc(N)cc2)CCC(=O)NC1=O (stereo not given) [Aminoglutethimide (Cytadren)],-0.0651,-0.101,-0.237,-0.445,-0.578,-0.484,-0.518,-0.688
O=C(O)c1nn(Cc2ccc(Cl)cc2Cl)c2ccccc12 [Lonidamine],0.0283,0.0585,0.0114,-0.393,-0.419,-0.301,-0.332,-0.381
CC(O)(CS(=O)(=O)c1ccc(F)cc1)C(=O)Nc1ccc(C#N)c(C(F)(F)F)c1 (stereo not given) [Bicalutamide (Casodex)],0.121,0.0197,-0.0376,-0.206,0.0203,-0.00253,-0.0289,-0.0827
